USP30 block = human USP30 deubiquitinase inhibition | Q70CQ3 | purified USP30, Ub-rhodamine cleavage fluorescence | inhibition, % at 25 µM | 5.3% of 47,000 active | AID 1645860
Target sequence (Q70CQ3 whole entry, looked up): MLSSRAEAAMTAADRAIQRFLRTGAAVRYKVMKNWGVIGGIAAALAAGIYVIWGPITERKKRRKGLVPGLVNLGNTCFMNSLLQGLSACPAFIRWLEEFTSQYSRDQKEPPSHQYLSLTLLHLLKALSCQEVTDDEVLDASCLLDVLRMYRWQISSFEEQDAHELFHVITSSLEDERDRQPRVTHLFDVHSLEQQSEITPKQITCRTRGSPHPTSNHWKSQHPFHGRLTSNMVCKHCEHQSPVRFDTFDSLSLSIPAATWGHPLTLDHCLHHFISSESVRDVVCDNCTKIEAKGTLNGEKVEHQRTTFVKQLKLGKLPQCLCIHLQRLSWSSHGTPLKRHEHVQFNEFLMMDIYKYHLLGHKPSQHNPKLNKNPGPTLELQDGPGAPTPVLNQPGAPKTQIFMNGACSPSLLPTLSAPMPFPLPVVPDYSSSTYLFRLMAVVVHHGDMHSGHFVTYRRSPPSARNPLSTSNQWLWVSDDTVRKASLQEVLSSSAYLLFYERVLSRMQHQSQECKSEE
USP17 inh = blocks human USP17 ubiquitin-rhodamine cleavage | A8MUK1 | purified USP17, Ub-rhodamine cleavage fluorescence, 3 h | inhibition, % at 50 µM | 6.5% of 47,000 active | AID 1645855
A number is an active result; 0 = inactive; - = no result given. Shown are actives, neighbours in structure and some others; about 9.6% of the full set was active somewhere. Rule as the data show it: active = inhibition above about 30%; inactive = the rest.

SMILES | USP30 block | USP17 inh
Cc1ccc(-c2nc(N3CCCC(O)C3)ncc2-c2cnccn2)s1 (stereo not drawn) | 0 | 73
COc1ccc(CC(=O)N(C)c2nnc(C34CC5CC(CC(C5)C3)C4)s2)cc1 | 0 | 0
Cc1cc(C)cc(NC(=O)C2CCCN(S(=O)(=O)c3cccnc3)C2)c1 (stereo not drawn) | - | 0
CCOc1nc2cccnc2n(CC(=O)Nc2ccc3c(c2)OCO3)c1=O | 0 | 0
COc1ccccc1C1CCN(Cc2c(C)[nH]c3ccccc23)CC1 | 31 | 0
COc1cccc2cccc(O)c12 | 0 | 85
Cc1ccc(-n2ncc3c2ncn2c(C)nnc32)cc1C | 45 | 0
CNc1nc(N(C)C)nc(-n2cnc(SCCOc3ccccc3C)n2)n1 | - | 0
CC(C)OCCCn1c(=O)c2ccccc2n2c(CCC(=O)N3CCN(c4ccccn4)CC3)nnc12 | 0 | 0
Cc1ccc(S(=O)(=O)[C@H]2CS(=O)(=O)C[C@@H]2NCCc2ccc(F)cc2)cc1 | 0 | 0
O=C(CCc1nnc2n(CCc3ccccc3)c(=O)c3ccccc3n12)NCc1ccccn1 | 0 | 0
CC(CCc1ccccc1)NC(=O)C(=O)c1cn(CC(=O)N2CCOCC2)c2ccccc12 (stereo not drawn) | 50.1 | 44.2
CCOC(=O)C1(Cc2cc(-c3ccccc3F)no2)CCN(Cc2cccc(O)c2)CC1 | 0 | -
CCc1cc2c(cc(C(=O)OC)n2CC(=O)Nc2ccccc2F)s1 | 0 | 0
Cc1nccc(N2CCCC2c2cncc(-n3ccnc3C)n2)n1 (stereo not drawn) | 0 | 0
CCCCCC(=O)N1c2ccccc2NC2=C(C(=O)CC(c3ccco3)C2)C1c1cc(OC)c(OC)c(OC)c1 (stereo not drawn) | 0 | 34
CCn1c(SCC(=O)N2CCc3ccccc32)nnc1-c1ccc(C)c(Cl)c1 | 0 | 33
CC(C)C(=O)O[C@H]1[C@H](C)C(=O)O[C@@H](C)[C@@H](NC(=O)c2cccc(NC=O)c2O)C(=O)O[C@@H]1C | 35 | 45
CCn1nccc1C1CCCN1S(=O)(=O)c1ccccc1[N+](=O)[O-] (stereo not drawn) | 0 | 0
CN1CCc2nc(NC(=O)COc3ccc(C#N)cc3)sc2C1 | 59 | 83
O=C(Nc1ccc(N2CCN(c3ccccc3)C2=O)nc1)C1CCOC1 (stereo not drawn) | 35 | 0
CC1=NOC(CNC(=O)Nc2ccc(F)cc2F)C1 (stereo not drawn) | 0 | -
Cc1ccc(C)c(NC(=O)c2cnc(NCc3ccc4c(c3)OCO4)nc2C)c1 | 0 | 0
COc1cc(O)c2c(c1)[C@@H]([C@H]1C[C@H](O)[C@H](O)[C@@]3(C=CC[C@H](C)O3)O1)OC2=O | 0 | 0
O=C(NCc1ccc(Br)cc1)c1ccc(-c2cccnc2)nc1 | 55 | 0
SMILES | USP30 block | USP17 inh
Cc1cccc(CCNC(=O)CCc2nnc3n(CCc4ccccc4)c(=O)c4ccccc4n23)c1 | 39 | 0
Cc1ccc(Cn2c(=O)c3ccccc3n3c(CCC(=O)NCC4CCCO4)nnc23)cc1 (stereo not drawn) | 39 | -
COc1ccc(NC(=O)Cc2ccc3c(c2)OCCO3)cc1S(=O)(=O)N1CCCCC1 | 0 | 0
Fc1ccc2[nH]c3c(N4CCCC4)ncnc3c2c1 | 0 | 0
COc1cccc2cc(-c3csc(N)n3)oc12 | 0 | 0
Cc1ccccc1Cn1cc(S(=O)(=O)N2CCCC2)ccc1=O | 0 | 0
CN1CCCN(c2ccc(S(=O)(=O)N3CCC(Cc4ccccc4)CC3)cn2)CC1 | 0 | 0
CC(=O)c1cccc(NC(=O)C(=O)c2cn(CC(=O)N3CCOCC3)c3ccccc23)c1 | 0 | 0
Cc1noc(-c2ccnc(-n3cnc(C(=O)N4CCOCC4)c3)c2)n1 | 0 | 0
O=C1CO[C@H](c2ccc(NC(=O)c3cc(F)cc(F)c3)cc2)[C@@H](CO)N1 | 0 | 0
Nc1c(C(=O)c2ccco2)sc2c1c(=O)[nH]c(=O)n2Cc1ccc2c(c1)OCO2 | 0 | 0
O=C(COc1ccccc1)Nc1cc(-c2ccc(F)c(F)c2)no1 | - | 81.0
CC(C)CCNC(=O)c1cnn2c(C(F)(F)F)cc(-c3ccccc3)nc12 | 0 | 0
Cc1ccccc1NC(=O)c1ccc(N2CCCCC2)nn1 | 69.6 | 46.7
COCCn1c(C(=O)Nc2ccc(C(C)=O)cc2)cc2c(=O)n(C)c(=O)n(C)c21 | 0 | 0
O=C(Nc1ccccc1F)C(=O)c1cn(CC(=O)N2CCCCC2)c2ccccc12 | 0 | 0
O=C(CSc1ccc(N2CCC(C(=O)NC3CC3)CC2)nn1)Nc1cccc(Cl)c1 | 0 | 38
COc1c2c(cc3c1C(CC(=O)c1c(O)c(OC)c4occc4c1OC)[N+](C)(C)CC3)OCO2 (stereo not drawn) | 39 | 0
CC(C)Cc1nc2sc3c(SCC(=O)NC(c4ccccc4)c4ccccc4)ncnc3c2c2c1CCC2 | 0 | 0
Cc1ccc(NC(=O)c2c3c(nc4ccccc24)CCCCC3)c(C)c1 | 35 | 74
O=S1(=O)CCN(Cc2cccnc2)c2c(Oc3ccccc3F)nc(F)c(Cl)c21 | 0 | 0
CCOc1ccc(-c2cc3c(=O)n(CC(=O)Nc4ccccc4OC)ccn3n2)cc1 | 0 | 0
Cc1cc2c(cc1S(=O)(=O)N(CCc1ccccc1)Cc1ccccc1)OCC(=O)N2 | 0 | 0
CCn1c(=O)c2ccccc2n(Cc2nc(-c3ccc(OC)cc3)no2)c1=O | 0 | 35.5
CSc1cccc(NC(=O)C2Cc3ccccc3CN2C(=O)c2ccco2)c1 (stereo not drawn) | 0 | 31.4
SMILES | USP30 block | USP17 inh
O=c1[nH]c2c(-c3ccccn3)nsc2c(=O)n1Cc1ccccn1 | 0 | 0
CC1=C(C#N)C(c2ccc(Sc3ccccc3)o2)C(C#N)=C(C)N1 | 0 | 0
CNC(=O)C1CN(c2cc(C)ncn2)CCN(C2CCOCC2)C1 (stereo not drawn) | 0 | 0
COc1ccccc1CNC(=O)CCC(=O)Nc1ccc2nc(N3CCN(C)CC3)cc(C)c2c1 | 0 | 0
CN1CCN(c2ccc(-c3nc(-c4cccc(F)c4)no3)cn2)CC1 | 0 | 0
COc1ccc(-n2nnc(C(=O)Nc3cccc(Cl)c3)c2C)cc1 | 0 | 0
COc1ccc(Cn2nnnc2CN2CCN(c3nc4ccccc4s3)CC2)cc1 | 0 | 0
O=C1CC(C(=O)Nc2ccc3c(c2)OCO3)n2ncnc2N1 (stereo not drawn) | 0 | 0
O=C(Nc1ccc(F)cc1)N1CCc2nc3ccccc3n2CC1 | 0 | 0
O=C1CCCC2=C1C(c1ccc(Cl)cc1)n1c(nc3ccccc31)N2 (stereo not drawn) | 37 | 0
COc1ccccc1CNC(=O)Cn1c(=O)[nH]c2c(-c3ccccc3)c[nH]c2c1=O | 0 | 44.3
COC(=O)[C@@H]1[C@@H]2C[C@H]3c4[nH]c5cc(OC)ccc5c4CCN3C[C@@H]2C[C@H](O)[C@H]1OC | 0 | 0
N#Cc1ccc(Cl)cc1NC(=O)COC(=O)c1n[nH]c2ccccc12 | 0 | 0
CC(=O)N[C@@]12CN(C)CC[C@@H]1CN(C(=O)Cc1ccc(C)c(C)c1)C2 | - | 0
Cc1cccc(C(=O)Nc2ccc(Sc3ccccc3Cl)cc2)c1 | 0 | 0
COc1cc(C2C3=C(CC(c4ccco4)CC3=O)Nc3ccccc3N2C(=O)CCC(=O)O)cc(OC)c1OC (stereo not drawn) | 0 | 0
Cc1cc(/C=C2\C(=N)N3N=CSC3=NC2=O)c(C)n1-c1cccc(F)c1 | 0 | 0
O=C(CNC(=O)c1cc2c(=O)n3ccccc3nc2s1)c1ccccc1 | 0 | 0
